Measured values: PubChem BioAssay
The source made the active and inactive calls. Unless noted, how the calls were made is not given here.

Assays:
[1] = A549 cell viability effects, profiling panel, calcein-AM fluorescence, 48 h, basal (AID 1162); conditions: higher = more signal; further: test concentration not given here
[2] = adipocyte viability effects, profiling panel, cell-based, 3T3-L1 adipocytes, calcein-AM fluorescence, 48 h, basal (AID 1163); conditions: 3T3-L1 adipocytes viability, higher = more signal; further: test concentration not given here
[3] = HepG2 cell viability effects, profiling panel, calcein-AM fluorescence, 48 h, basal (AID 1164); conditions: higher = more signal; further: test concentration not given here
[4] = MM1S cell viability effects, profiling panel, calcein-AM fluorescence, 48 h, basal (AID 1165); conditions: higher = more signal;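 further: viability of MM1S multiple myeloma cells under basal unstimulated conditions; test concentration not given here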
[5] = basal RPMI8226 viability, no added stimulus, profiling panel, cell-based, calcein-AM fluorescence, 48 h, PK04 Diversity Set (AID 1166); conditions: RPMI8226 myeloma viability, higher = more signal;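 further: cells grown under basal conditions without added stimulus; test concentration not given here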
[6] = basal HepG2 mitochondrial membrane potential changes, profiling panel, cell-based, JC-1 fluorescence, 24 h, 100 nL compound (AID 1167); conditions: higher = more signal; further: test concentration not given here
[7] = basal 3T3-L1 adipocyte mitochondrial potential changes, profiling panel, cell-based, JC-1 fluorescence, 3T3-L1 adipocytes, 24 h, 100 nL compound (AID 1168); conditions: JC-1 mitochondrial fluorescence, higher = more signal, called active from +8 up or from −8 down; further: test concentration not given here
[8] = basal RPMI8226 mitochondrial membrane potential changes, profiling panel, cell-based, JC-1 fluorescence, 24 h, 100 nL compound (AID 1169); conditions: RPMI8226 myeloma, JC-1 mitochondrial potential fluorescence, higher = more signal; further: test concentration not given here
[9] = basal MM1S mitochondrial membrane potential changes, profiling panel, cell-based, JC-1 fluorescence, 24 h, 100 nL compound (AID 1170); conditions: higher = more signal; further: test concentration not given here
[10] = A549 lung cancer cell viability effects, profiling panel, resazurin fluorescence, 24 h, PK04 Diversity Set (AID 1171); conditions: higher = more signal, called active from +8 up or from −8 down; further: test concentration not given here
[11] = HepG2 liver cancer cell viability effects, profiling panel, resazurin fluorescence, 24 h, PK04 Diversity Set (AID 1172); conditions: higher = more signal; further: test concentration not given here
[12] = basal S. cerevisiae growth modulation, no modifier, primary screen, OD600, strain BY4716, 24 h, basal condition (AID 1173); conditions: OD600, 24 h, higher = more signal, called active from +8 up or from −8 down
[13] = MM1S myeloma cell viability, profiling panel, resazurin fluorescence, basal, 24 h, PK04 Diversity Set (AID 1174); conditions: higher = more signal, called active from +8 up or from −8 down;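 further: MM1S multiple myeloma cell line; test concentration not given here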
[14] = target: Dihydroorotate dehydrogenase (quinone), mitochondrial (Plasmodium falciparum (isolate 3D7)) (UniProt Q08210); assay: PfDHODH enzyme inhibitors, primary screen, biochemical, C-terminal His tag, absorbance 600 nm (AID 1175); conditions: DCIP absorbance 600 nm, higher = more signal, called active from +8 up or from −8 down;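 further: recombinant parasite enzyme with a five histidine tag at its C terminus; test concentration not given here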
Dihydroorotate dehydrogenase (quinone), mitochondrial (Plasmodium falciparum (isolate 3D7)), sequence (Q08210 whole entry, looked up): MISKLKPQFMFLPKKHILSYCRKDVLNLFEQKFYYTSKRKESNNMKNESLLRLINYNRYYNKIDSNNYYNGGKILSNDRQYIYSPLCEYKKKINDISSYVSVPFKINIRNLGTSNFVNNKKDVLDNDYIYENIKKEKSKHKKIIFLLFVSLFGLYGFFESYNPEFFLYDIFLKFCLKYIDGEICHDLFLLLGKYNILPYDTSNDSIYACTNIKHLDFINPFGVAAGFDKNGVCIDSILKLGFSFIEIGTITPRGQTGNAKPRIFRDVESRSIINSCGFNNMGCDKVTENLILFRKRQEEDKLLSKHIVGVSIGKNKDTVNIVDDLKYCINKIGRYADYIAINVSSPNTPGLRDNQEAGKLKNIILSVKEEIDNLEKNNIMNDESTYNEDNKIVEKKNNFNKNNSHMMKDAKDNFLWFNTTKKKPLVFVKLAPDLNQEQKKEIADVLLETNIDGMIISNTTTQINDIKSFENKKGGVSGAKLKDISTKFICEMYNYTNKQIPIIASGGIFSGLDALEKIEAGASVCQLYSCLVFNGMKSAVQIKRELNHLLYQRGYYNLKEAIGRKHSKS

[15] = P. aeruginosa biofilm formation inhibitors, primary screen, strain PAO1, LB-PBS medium, absorbance 600 nm (AID 1176); further: test concentration not given here; conditions: P. aeruginosa PAO1 growth/biofilm, A600, 12 h; higher = more signal
[16] = S. cerevisiae RM11-1a growth modifiers, primary screen, strain RM11-1a, OD600, basal, 24 h (AID 1177); conditions: OD600, 24 h, higher = more signal, called active from +8 up or from −8 down;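 further: cultures grown under basal conditions with no added stressor; test concentration not given here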
[17] = E. coli acrAB mutant growth effects, primary screen, E. coli filamentation inducers, strain DRC39, OD650, 24 h (AID 1178); conditions: higher = more signal, called active from +8 up or from −8 down;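 further: growth measured as culture turbidity by optical density at 650 nm; test concentration not given here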
[18] = E. coli acrAB mutant growth effects, primary screen, E. coli filamentation inducers, strain DRC39, OD650, 48 h (AID 1179);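 further: screen aims at cell division blockers that make cells filament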; conditions: E. coli DRC39 delta-acrAB growth, higher = more signal, called active from +8 up or from −8 down
[19] = RPMI8226 myeloma cell viability, profiling panel, resazurin fluorescence, basal, 24 h, PK04 Diversity Set (AID 1180); conditions: higher = more signal;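 further: RPMI8826 multiple myeloma cell line at 5000 cells per well; test concentration not given here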
[20] = target: E3 ubiquitin-protein ligase XIAP (Homo sapiens) (UniProt P98170); assay: XIAP binders, primary screen, biophysical, small-molecule microarray, fluorescence 635 nm (AID 1181); conditions: small-molecule microarray binding, higher = more signal;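 further: score merges 667 nm emission and signal to noise over triplicate slides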
E3 ubiquitin-protein ligase XIAP (Homo sapiens), sequence (P98170 whole entry, looked up): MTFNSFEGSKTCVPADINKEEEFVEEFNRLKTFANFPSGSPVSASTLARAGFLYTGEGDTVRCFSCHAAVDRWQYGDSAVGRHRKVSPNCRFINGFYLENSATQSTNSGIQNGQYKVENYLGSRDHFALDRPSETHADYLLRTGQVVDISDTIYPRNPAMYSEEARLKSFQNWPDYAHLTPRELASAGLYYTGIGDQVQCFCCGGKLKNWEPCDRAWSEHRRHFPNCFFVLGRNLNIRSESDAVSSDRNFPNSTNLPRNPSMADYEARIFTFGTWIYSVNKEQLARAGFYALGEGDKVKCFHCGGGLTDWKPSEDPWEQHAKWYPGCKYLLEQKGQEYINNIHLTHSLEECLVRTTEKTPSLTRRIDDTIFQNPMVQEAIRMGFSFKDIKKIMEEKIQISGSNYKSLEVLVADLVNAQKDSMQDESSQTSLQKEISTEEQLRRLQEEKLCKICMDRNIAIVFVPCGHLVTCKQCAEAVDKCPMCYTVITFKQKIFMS

Structure (SMILES)	z-score [1]	z-score [2]	z-score [3]	z-score [4]	z-score [5]	z-score [6]	z-score [7]	z-score [8]	z-score [9]	z-score [10]	z-score [11]	z-score [12]	z-score [13]	composite z-score [14]	z-score [15]	z-score [16]	z-score [17]	z-score [18]	z-score [19]	composite z-score [20]
CN(C)C(=O)[C@@]1(Cc2ccccc2N=[N+]=[N-])N=C(c2ccc(OCCCO)cc2)O[C@H]1c1ccccc1N=[N+]=[N-]	-0.0639	1.45	-1.38	-3.16	-4.47	1.45	0.918 (inactive)	-1.26	-1.03	-0.406 (inactive)	-0.663	0.582 (inactive)	-1.8 (inactive)	1.32 (inactive)	-0.73 (inactive)	2.9 (inactive)	0.732 (inactive)	-0.421 (inactive)	-2.2	1.98
COCCOC(=O)N1C(=O)[C@@]2(c3cc(C#CCNC(N)=O)ccc31)[C@H](C(=O)N1CCCCCCC1)[C@H]1C(=O)O[C@H](c3ccccc3)[C@H](c3ccccc3)N1[C@@H]2c1ccc(OCCO)cc1	0.626	0.636	1.46	0.246	1.01	-1.47	-2.15 (inactive)	-0.764	-1.75	-0.619 (inactive)	-0.178	0.971 (inactive)	-0.237 (inactive)	-0.0134 (inactive)	2.73 (inactive)	1.59 (inactive)	-0.0272 (inactive)	0.531 (inactive)	0.176	0.0471
O=C1C2C=CC(C(O)c3cccc4ccccc34)N(Nc3ccccc3)C2C(=O)N1c1ccccc1 (stereo not given)	0.112	-1.54	0.22	-0.624	-1.52	-1.09	-0.209 (inactive)	-0.408	-0.318	-0.854 (inactive)	0.451	-3.11 (inactive)	0.0605 (inactive)	0.651 (inactive)	1.6 (inactive)	-0.0805 (inactive)	-0.148 (inactive)	0.133 (inactive)	-0.0011	0.197
CC(C)C(CO)N1C(=O)[C@@H]2[C@H]3C(=O)OCC=C[C@H]3OC23C=CCN(Cn2nnc4ccccc42)C(=O)[C@@H]13 (stereo not given in full)	-0.746	-0.191	-0.751	0.48	-0.653	-0.578	-0.373 (inactive)	0.432	0.281	-0.274 (inactive)	0.288	0.959 (inactive)	-0.281 (inactive)	0.237 (inactive)	0.894 (inactive)	0.68 (inactive)	-0.497 (inactive)	-0.708 (inactive)	-0.0558	0.175
CCCC=C(CCC)[C@@H](NS(=O)(=O)c1ccccc1)c1ccc(C(F)(F)F)cc1	-2.27	-0.287	-2.34	-2.55	-4.06	-3.56	-0.634 (inactive)	-0.981	-2.47	-0.795 (inactive)	-0.574	0.892 (inactive)	-2.56 (inactive)	-0.62 (inactive)	-0.415 (inactive)	1.07 (inactive)	-0.28 (inactive)	-0.428 (inactive)	-3.59	0.0039
NC(=O)NCC#Cc1ccc2c(c1)[C@]1(C(=O)N2)[C@H](c2ccc(OCCO)cc2)N2[C@H](c3ccccc3)[C@H](c3ccccc3)OC(=O)[C@H]2[C@@H]1C(=O)N1CCCCCCC1	-0.702	-0.467	-0.455	0.135	-1.31	-1.76	-1.87 (inactive)	-0.638	-1.02	0.252 (inactive)	0.314	1.64 (inactive)	-0.476 (inactive)	0.769 (inactive)	2.03 (inactive)	2.58 (inactive)	-0.172 (inactive)	-1.96 (inactive)	-0.507	0.531
COC(=O)[C@@]1(Cc2ccc(F)cc2)[C@H]2c3cc(C(=O)N(C)C)n(CCSCCO)c3C[C@H]2CN1C(=O)c1ccccc1	-0.716	-0.352	0.665	-0.684	-1.08	-0.572	-0.682 (inactive)	-0.0796	0.172	-0.0793 (inactive)	-0.234	-0.0857 (inactive)	-0.42 (inactive)	-0.467 (inactive)	0.399 (inactive)	0.0891 (inactive)	-0.514 (inactive)	-0.32 (inactive)	-0.107	-0.234
C[C@H]1ON(c2ccccc2)[C@@H](c2ccccc2)[C@@H]1C(=O)N1C(=O)OC[C@@H]1c1ccccc1	-0.279	0.261	-0.941	0.608	-0.144	-1.24	0.46 (inactive)	0.488	-0.127	0.535 (inactive)	0.565	0.551 (inactive)	0.715 (inactive)	-0.199 (inactive)	-0.189 (inactive)	1.5 (inactive)	0.259 (inactive)	-0.0075 (inactive)	0.942	-0.123
CCCc1cc2c(n1Cc1ccc(OC)cc1)C(C)C1CN(C(=O)c3ccccc3)C(C)(C(=O)OC)C21 (stereo not given)	-0.923	0.431	-0.815	-2.74	-4.66	2.08	-1.82 (inactive)	-0.157	-1.61	-0.535 (inactive)	-1.34	1.08 (inactive)	-1.69 (inactive)	-0.118 (inactive)	1.21 (inactive)	0.864 (inactive)	-1.09 (inactive)	-0.395 (inactive)	-1.7	0.493
COc1ccc([Si](C)(C)[C@@H]2[C@@H](CCO)O[C@]3(C(=O)N(Cc4ccc(N5C(=O)c6ccccc6Oc6ccccc65)cc4)c4ccccc43)[C@H]2C)cc1	-0.738	-0.703	-3.56	-2.31	-3.17	-0.42	0.462 (inactive)	-1.06	-1.68	-1.47 (inactive)	0.0213	2.15 (inactive)	-0.848 (inactive)	-0.343 (inactive)	2.88 (inactive)	4.38 (inactive)	0.365 (inactive)	-0.275 (inactive)	-3.07	-0.203
COc1cc(NN2C(C(O)c3ccc(I)cc3)C=CC3C(=O)N(C)C(=O)C32)cc(OC)c1OC (stereo not given)	-0.0595	0.459	0.196	-0.07	0.24	-0.461	0.0122 (inactive)	-0.335	-0.311	-1.42 (inactive)	-1.7	0.643 (inactive)	-0.297 (inactive)	-0.698 (inactive)	1.08 (inactive)	-0.377 (inactive)	0.168 (inactive)	-0.413 (inactive)	-0.786	0.346
O=C(N1CCOCC1)[C@@]1(CCS(=O)(=O)c2ccccc2)COC(c2ccc(OCCCO)cc2)=N1	0.437	-1.09	-0.0333	0.205	0.108	-0.33	-0.4 (inactive)	0.238	-0.659	0.201 (inactive)	0.0754	0.0036 (inactive)	-0.262 (inactive)	0.0576 (inactive)	0.193 (inactive)	0.0216 (inactive)	-0.0668 (inactive)	0.589 (inactive)	-0.387	-0.02
COc1ccc([Si](C)(C)[C@@H]2[C@@H](CC(=O)N(CCO)Cc3ccccc3)O[C@]3(C(=O)N(C)c4c(Br)cc(C)cc43)[C@H]2C)cc1	-2.07	-0.0228	-2.44	-2.75	-4.38	-2.82	-0.68 (inactive)	-1.17	-2.11	-0.99 (inactive)	-1.57	-0.951 (inactive)	-1.79 (inactive)	0.216 (inactive)	0.802 (inactive)	1.64 (inactive)	-0.109 (inactive)	-0.75 (inactive)	-2.21	-0.174
O=C1N(CCS(=O)(=O)c2ccccc2)Cc2ccccc2C[C@@]12COC(c1ccc(OCCCO)cc1)=N2	-0.696	0.643	1.13	-2.84	-1.53	-1.08	0.0146 (inactive)	-1.03	-2.13	-3.42 (inactive)	0.0549	1.58 (inactive)	-5.12 (inactive)	-0.211 (inactive)	0.0379 (inactive)	2.14 (inactive)	0.862 (inactive)	-0.691 (inactive)	-3.43	0.167
COC(=O)c1ccc(OC)c(/C=C\CC(CCc2ccccc2)OC(C)=O)c1 (stereo not given)	-0.349	-0.191	-0.349	-1.35	0.346	-1.3	-0.459 (inactive)	-0.48	0.893	0.671 (inactive)	-0.928	-0.527 (inactive)	-0.0834 (inactive)	-0.162 (inactive)	-0.131 (inactive)	-0.424 (inactive)	0.0214 (inactive)	-0.238 (inactive)	0.271	-0.253
CC1(C)[C@@H]2CC(C(O)C3C=CC4C(=O)N(c5ccccc5)C(=O)C4N3Nc3ccccc3F)=C[C@@H]1C2 (stereo not given in full)	0.604	-0.297	-0.0679	0.848	0.219	-0.424	-1.07 (inactive)	0.157	-1.41	1.01 (inactive)	1.48	-0.393 (inactive)	0.941 (inactive)	1.09 (inactive)	0.16 (inactive)	-0.393 (inactive)	0.018 (inactive)	0.985 (inactive)	-1.19	0.18
CCCCC(O)C1C=CC2C(=O)N(Cc3ccccc3)C(=O)C2N1n1cnnc1 (stereo not given)	-1.15	0.845	-0.189	0.179	-0.458	0.135	-0.942 (inactive)	-0.874	-1.26	0.164 (inactive)	-1.23	0.0393 (inactive)	-0.748 (inactive)	0.504 (inactive)	0.148 (inactive)	-0.601 (inactive)	-0.395 (inactive)	-0.436 (inactive)	-0.409	0.0937
